# In the supplement of paper PMC8728848:
# This excerpt belongs to a sample that is enriched for the strongest signals.
# Legend:
# Test in all cases: glycan array binding signal (z-score within array); higher = stronger binding
# Conditions in all cases: glycan notation: IUPAC condensed, linker removed
# [1] = target: Man(a1-3)[Man(a1-6)]Man(a1-6)[Man(a1-3)]Man(b1-4)GlcNAc(b1-4)GlcNAc
# Summary of the method: (§1)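 Glycan array data came from 3228 arrays in the Consortium for Functional Glycomics database, and only arrays with an available protein sequence were kept. Glycan names were put into IUPAC-condensed notation, and columns mapping to the same glycan were averaged. The binding signal is a within-array Z-score, averaged across arrays of one protein sequence run at different concentrations or buffers and across linkers. A negative Z-score can be read as non-binding.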
# [2] = target: Man(a1-3)[Man(a1-6)]Man(b1-4)GlcNAc(b1-4)GlcNAc
# Summary of the method: as §1
# [3] = target: Neu5Ac(a2-3)Gal(b1-3)GalNAc(b1-4)[Neu5Ac(a2-3)]Gal(b1-4)Glc
# Summary of the method: as §1
# [4] = target: Neu5Ac(a2-3)Gal(b1-4)[Fuc(a1-3)]GlcNAc(b1-3)Gal(b1-4)[Fuc(a1-3)]GlcNAc(b1-3)Gal(b1-4)[Fuc(a1-3)]GlcNAc
# Summary of the method: as §1
# Neu5Ac(a2-6)Gal = target: Neu5Ac(a2-6)Gal
# Summary of the method: as §1
# [5] = target: Neu5Ac(a2-6)Gal(b1-4)GlcNAc(b1-2)Man(a1-3)[Neu5Ac(a2-6)Gal(b1-4)GlcNAc(b1-2)Man(a1-6)]Man(b1-4)GlcNAc(b1-4)GlcNAc
# Summary of the method: as §1
# [6] = target: Neu5Ac(a2-6)Gal(b1-4)GlcNAc(b1-2)Man(a1-3)[Neu5Ac(a2-6)Gal(b1-4)GlcNAc(b1-2)Man(a1-6)]Man(b1-4)GlcNAc(b1-4)[Fuc(a1-6)]GlcNAc
# Summary of the method: as §1
# [7] = target: Neu5Ac(a2-6)Gal(b1-4)GlcNAc(b1-2)Man(a1-6)[Man(a1-3)]Man(b1-4)GlcNAc(b1-4)GlcNAc
# Summary of the method: as §1
# [8] = target: Neu5Ac(a2-6)Gal(b1-4)GlcNAc(b1-3)GalNAc
# Summary of the method: as §1
# Neu5Ac(a2-6)GalNAc = target: Neu5Ac(a2-6)GalNAc
# Summary of the method: as §1
# [9] = target: Neu5Ac(a2-6)GalNAc(b1-4)GlcNAc6S
# Summary of the method: as §1
# Fuc(a1-2)Gal(b1-3)GalNAc = target: Fuc(a1-2)Gal(b1-3)GalNAc
# Summary of the method: as §1
# [10] = target: Fuc(a1-2)Gal(b1-3)GalNAc(a1-3)[Fuc(a1-2)]Gal(b1-4)GlcNAc
# Summary of the method: as §1
# Fuc(a1-2)Gal(b1-4)GlcNAc = target: Fuc(a1-2)Gal(b1-4)GlcNAc
# Summary of the method: as §1
# [11] = target: Fuc(a1-2)Gal(b1-4)GlcNAc(b1-2)Man(a1-3)[Fuc(a1-2)Gal(b1-4)GlcNAc(b1-2)Man(a1-6)]Man(b1-4)GlcNAc(b1-4)[Fuc(a1-6)]GlcNAc
# Summary of the method: as §1
# [12] = target: Fuc(a1-2)Gal(b1-4)[Fuc(a1-3)]GlcNAc
# Summary of the method: as §1
# [13] = target: Fuc(a1-2)Gal(b1-4)[Fuc(a1-3)]GlcNAc(b1-3)Gal(b1-4)[Fuc(a1-3)]GlcNAc(b1-3)Gal(b1-4)[Fuc(a1-3)]GlcNAc
# Summary of the method: as §1
# Fuc(a1-2)Gal6S(b1-4)Glc = target: Fuc(a1-2)Gal6S(b1-4)Glc
# Summary of the method: as §1
# [14] = target: Fuc(a1-2)[Gal(a1-3)]Gal(b1-3)GlcNAc(b1-2)Man(a1-3)[Fuc(a1-2)[Gal(a1-3)]Gal(b1-3)GlcNAc(b1-2)Man(a1-6)]Man(b1-4)GlcNAc(b1-4)GlcNAc
# Summary of the method: as §1
# [15] = target: Fuc(a1-2)[GalNAc(a1-3)]Gal
# Summary of the method: as §1
# [16] = target: Fuc(a1-2)[GalNAc(a1-3)]Gal(b1-3)GlcNAc(b1-3)GalNAc
# Summary of the method: as §1
# [17] = target: Fuc(a1-2)[GalNAc(a1-3)]Gal(b1-4)GlcNAc(b1-3)Gal(b1-4)GlcNAc(b1-3)Gal(b1-4)GlcNAc
# Summary of the method: as §1
# [18] = target: Fuc(a1-3)[Gal(b1-4)]GlcNAc(b1-4)Gal(b1-4)[Fuc(a1-3)]GlcNAc
# Summary of the method: as §1
# [19] = target: Fuc(a1-3)[Gal(b1-4)]GlcNAc(b1-6)GalNAc
# Summary of the method: as §1
# Gal(a1-4)Gal(b1-4)GlcNAc = target: Gal(a1-4)Gal(b1-4)GlcNAc
# Summary of the method: as §1
# Gal(b1-3)GlcNAc = target: Gal(b1-3)GlcNAc
# Summary of the method: as §1
# [20] = target: Gal(b1-3)GlcNAc(b1-3)GalNAc
# Summary of the method: as §1
# Gal(b1-4)Glc6S = target: Gal(b1-4)Glc6S
# Summary of the method: as §1
# [21] = target: Gal(b1-4)GlcNAc(b1-2)Man(a1-3)[Man(a1-6)]Man(b1-4)GlcNAc(b1-4)GlcNAc
# Summary of the method: as §1
# Gal(b1-6)Gal = target: Gal(b1-6)Gal
# Summary of the method: as §1
# [22] = target: Gal3S(b1-3)[Fuc(a1-4)]GlcNAc
# Summary of the method: as §1
# Gal3S6S(b1-4)GlcNAc = target: Gal3S6S(b1-4)GlcNAc
# Summary of the method: as §1
# Gal3S6S(b1-4)GlcNAc6S = target: Gal3S6S(b1-4)GlcNAc6S
# Summary of the method: as §1
# GalNAc(b1-3)GalNAc = target: GalNAc(b1-3)GalNAc
# Summary of the method: as §1
# [23] = target: Glc(a1-4)Glc(a1-4)Glc(a1-4)Glc
# Summary of the method: as §1
# Glc(b1-4)Glc = target: Glc(b1-4)Glc
# Summary of the method: as §1
# [24] = target: GlcNAc(b1-2)[GlcNAc(b1-4)]Man(a1-3)[GlcNAc(b1-2)Man(a1-6)]Man(b1-4)GlcNAc(b1-4)GlcNAc
# Summary of the method: as §1
# GlcNAc(b1-3)Gal(b1-4)Glc = target: GlcNAc(b1-3)Gal(b1-4)Glc
# Summary of the method: as §1
# GlcNAc(b1-3)GalNAc = target: GlcNAc(b1-3)GalNAc
# Summary of the method: as §1
# GlcNAc(b1-3)Man = target: GlcNAc(b1-3)Man
# Summary of the method: as §1
# [25] = target: GlcNAc(b1-3)[GlcNAc(b1-6)]GalNAc
# Summary of the method: as §1
# [26] = target: Man(a1-2)Man(a1-6)[Man(a1-3)]Man(a1-6)[Man(a1-2)Man(a1-2)Man(a1-3)]Man(b1-4)GlcNAc(b1-4)GlcNAc
# Summary of the method: as §1
# Neu5Ac(a2-3)Gal = target: Neu5Ac(a2-3)Gal
# Summary of the method: as §1
# [27] = target: Neu5Ac(a2-3)[GalNAc(b1-4)]Gal(b1-4)GlcNAc
# Summary of the method: as §1
# [28] = target: Neu5Ac(a2-6)Gal(b1-4)GlcNAc
# Summary of the method: as §1
# [29] = target: Neu5Ac(a2-6)Gal(b1-4)GlcNAc(b1-2)Man(a1-3)[Man(a1-6)]Man(b1-4)GlcNAc(b1-4)GlcNAc
# Summary of the method: as §1
# [30] = target: Neu5Ac(a2-6)Gal(b1-4)GlcNAc(b1-2)Man(a1-6)[GlcNAc(b1-2)Man(a1-3)]Man(b1-4)GlcNAc(b1-4)GlcNAc
# Summary of the method: as §1
# [31] = target: Neu5Ac(a2-8)Neu5Ac(a2-3)Gal(b1-3)GalNAc(b1-4)[Neu5Ac(a2-8)Neu5Ac(a2-3)]Gal(b1-4)Glc
# Summary of the method: as §1
# [32] = target: Neu5Ac9Ac(a2-3)Gal(b1-3)GlcNAc
# Summary of the method: as §1
# Neu5Gc(a2-3)Gal(b1-4)Glc = target: Neu5Gc(a2-3)Gal(b1-4)Glc
# Summary of the method: as §1
binder,measurement,setting,value
SalT (Orysata sativa) (protein) MTLVKIGLWGGNGGSAQDISVPPKKLLGVTIYSSDAIRSIAFNYIGVDGQEYAIGPWGGGEGTSTEIKLGSSEHIKEISGTHGPVYDLADIVTYLKIVTSANNTYEAGVPNGKEFSIPLQDSGHVVGFFGRSGTLIDAIGIYVHPILEQKLISEEDLNSAVDHHHHHH,glycan array binding signal (z-score),[1],3.62
same,glycan array binding signal (z-score),[2],4.94
same,glycan array binding signal (z-score),[3],-0.304
same,glycan array binding signal (z-score),[4],-0.305
same,glycan array binding signal (z-score),Neu5Ac(a2-6)Gal,-0.305
same,glycan array binding signal (z-score),[5],2.81
same,glycan array binding signal (z-score),[6],0.435
same,glycan array binding signal (z-score),[7],4.96
same,glycan array binding signal (z-score),[8],-0.296
same,glycan array binding signal (z-score),Neu5Ac(a2-6)GalNAc,-0.307
same,glycan array binding signal (z-score),[9],-0.303
PpFlo3 (Pichia pastoris) (protein) MGSSHHHHHHSSGLVPRGSHMQESGNGTTSDTAYACDIGATPFDGFNATIYQYQASDDNSIQDPVFMSTGYLQRNQLHSTTGVTNPGFNIFTAGVATTTLYGIPNVNYQNMLLELKGYFRADASGNYGLSLRNIDDSAILFFGRETAFECCNENLIPLDEAPTDYSLFTIKEGEASTNPDSYTYTQYLEAGRYYPVRTFFANIRTRAVFNFTMTLPDGSELTDFQNYIFQFGALNQ,glycan array binding signal (z-score),Fuc(a1-2)Gal(b1-3)GalNAc,-0.256
same,glycan array binding signal (z-score),[10],-0.217
same,glycan array binding signal (z-score),Fuc(a1-2)Gal(b1-4)GlcNAc,-0.242
same,glycan array binding signal (z-score),[11],-0.263
same,glycan array binding signal (z-score),[12],4.84
same,glycan array binding signal (z-score),[13],4.32
same,glycan array binding signal (z-score),Fuc(a1-2)Gal6S(b1-4)Glc,-0.279
same,glycan array binding signal (z-score),[14],-0.259
same,glycan array binding signal (z-score),[15],-0.298
same,glycan array binding signal (z-score),[16],-0.014
same,glycan array binding signal (z-score),[17],-0.303
same,glycan array binding signal (z-score),[18],2.75
same,glycan array binding signal (z-score),[19],-0.238
same,glycan array binding signal (z-score),Gal(a1-4)Gal(b1-4)GlcNAc,-0.139
same,glycan array binding signal (z-score),Gal(b1-3)GlcNAc,-0.201
same,glycan array binding signal (z-score),[20],-0.296
same,glycan array binding signal (z-score),Gal(b1-4)Glc6S,4.38
same,glycan array binding signal (z-score),[21],-0.233
same,glycan array binding signal (z-score),Gal(b1-6)Gal,-0.281
same,glycan array binding signal (z-score),[22],5.08
same,glycan array binding signal (z-score),Gal3S6S(b1-4)GlcNAc,-0.27
same,glycan array binding signal (z-score),Gal3S6S(b1-4)GlcNAc6S,-0.269
same,glycan array binding signal (z-score),GalNAc(b1-3)GalNAc,5.1
same,glycan array binding signal (z-score),[23],-0.242
same,glycan array binding signal (z-score),Glc(b1-4)Glc,-0.246
same,glycan array binding signal (z-score),[24],4.67
same,glycan array binding signal (z-score),GlcNAc(b1-3)Gal(b1-4)Glc,-0.291
same,glycan array binding signal (z-score),GlcNAc(b1-3)GalNAc,-0.266
same,glycan array binding signal (z-score),GlcNAc(b1-3)Man,6.76
same,glycan array binding signal (z-score),[25],1.75
same,glycan array binding signal (z-score),[26],-0.271
same,glycan array binding signal (z-score),Neu5Ac(a2-3)Gal,-0.283
same,glycan array binding signal (z-score),[4],-0.266
same,glycan array binding signal (z-score),[27],-0.272
same,glycan array binding signal (z-score),[28],-0.282
same,glycan array binding signal (z-score),[29],-0.281
same,glycan array binding signal (z-score),[30],4.82
same,glycan array binding signal (z-score),[31],-0.017
same,glycan array binding signal (z-score),[32],-0.267
same,glycan array binding signal (z-score),Neu5Gc(a2-3)Gal(b1-4)Glc,-0.276
